The results in this text go back to PubChem BioAssay.

Calls of active or inactive are those of the source.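 How the source made its calls: active means growth inhibition above 50% at the single 2 µM test dose, taken to imply half-maximal potency below 2 µM; inactive means the rest.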

The assay in a line: antimalarial activity against Dd2 strain (AID 2302).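 Further: 0% = DMSO untreated growth and 100% = chloroquine plus artemisinin killed control.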 The note with it: P. falciparum Dd2 in RBCs, LDH growth readout, 72 h; at 2 µM; stronger effect = higher value.
With `c1ccc(CN2CCC(Nc3ccc(-c4cn[nH]c4-c4ccccn4)nc3)CC2)cc1`, the growth inhibition is 23% (inactive).

As to `CN1CCN(c2cc3c(cc2Cl)CCN3C(=O)Cc2ccc(NC(=O)Nc3cccc4ccccc34)cc2)CC1`, the growth inhibition was 18% (inactive).

`O=C(CCC1CCCCC1=O)c1ccccc1` (stereo unspecified): the growth inhibition was 3% (inactive).

Consider `CCOc1c(C)cc(C(F)(F)F)cc1CNCCCNc1cc(=O)c2ccccc2[nH]1`, for which the growth inhibition was 1% (inactive).

Turning to `CCc1cn2c3c(cc(C(=O)N[C@@H](Cc4ccccc4)[C@H](O)CNC4CCCC4)cc13)N(C)S(=O)(=O)CC2`, the growth inhibition was 99% (active).

As for `COc1ccc(NC(=O)[C@H](CC(C)C)Nc2cc(C)nc(NCCc3ccc(F)cc3)n2)cc1`, the growth inhibition is 79% (active).

Regarding `CN(C)CCN(C)Cc1ccc(-c2ccc(NC(=O)c3ccc(Cl)cc3)cc2)cc1`, the growth inhibition was 19% (inactive).

For `Cc1cc(-c2cc3nc4c(c(=O)n3[nH]2)CCCC4)c(C)o1`, the growth inhibition is 82% (active).

Turning to `CC(C)NCC(=O)Nc1cccc(C(=O)Nc2cccc(C(F)(F)F)c2)c1`, the growth inhibition is 89% (active).

As to `Cn1c(NC(=O)C2CCC(CNC(=O)c3ccc(O)c(-c4ccc(Cl)c(Cl)c4)c3)CC2)nc2ccccc21` (stereo unspecified), the growth inhibition is 100% (active).

Take `O=C(Nc1ccc(OC2CCN(Cc3ccsc3)C2)c(Cl)c1)c1ccco1` (stereo unspecified): the growth inhibition was 96% (active).

With `O=c1[nH]c2c(c(O)c1[N+](=O)[O-])CCC2`, the growth inhibition was 1% (inactive).

Regarding `COc1cc(OC)c2c(C)cc(NCCCn3ccnc3)nc2c1`, the growth inhibition is 22% (inactive).

For the molecule `CN1CCCN(Cc2cccc(-c3cccc(NC(=O)c4cccc(C#N)c4)c3)c2)CC1`, the growth inhibition was 33% (inactive).

Consider `O=C(NCCSCc1c(F)cccc1Cl)c1cnc2c(c1)nc(-c1cnc(-c3ccccc3)[nH]1)n2CCc1cnc[nH]1`, for which the growth inhibition was 45% (inactive).

As to `O=C(Nc1ccc(Cl)cc1)Nc1ccc(-c2csc(-c3nc4ccccc4[nH]3)c2)cc1`, the growth inhibition was 40% (inactive).

As to `CCOC(=O)C(C(C)=O)C(c1ccccc1)C(C(C)=O)C(=O)OCC` (stereo unspecified), the growth inhibition was 14% (inactive).

With `CN(C)CCCn1c(C(=O)OC(c2ccccc2)c2ccccc2)cc2cc(OCc3ccccc3)ccc21`, the growth inhibition is 85% (active).

`Cc1noc(C)c1-c1cccc(CNCc2cccc(-c3cccc(-c4nc5ccc(F)cc5[nH]4)c3)c2)c1`: the growth inhibition was 73% (active).

Consider `CCOc1cc(C(=O)NCCc2ccc(Cl)c(Cl)c2)ccc1-c1nc2ccc(Cl)cc2[nH]1`, for which the growth inhibition was 47% (inactive).

In the case of `c1cc(CNCCc2ccncc2)cc(-c2csc(-c3nc4ccccc4[nH]3)c2)c1`, the growth inhibition was 99% (active).

Regarding `CN(C)c1ccc(-c2csc(C(=O)NCC3CCN(Cc4cccc(C(F)(F)F)c4)C3)c2)cc1` (stereo unspecified), the growth inhibition was 58% (active).

With `CC(C)c1ccc(CN2CCC(NC(=O)c3ccc(-c4cccc(F)c4)s3)CC2)cc1`, the growth inhibition was 12% (inactive).

For `O=C(Cn1c(SCc2cccc(F)c2F)cc(=O)c2ccccc21)N(CCc1cnc[nH]1)Cc1ccc(-c2ccc(C(F)(F)F)cc2)cc1`, the growth inhibition is 72% (active).

For `CCOC(=O)c1c(CCc2ccc(C(F)(F)F)cc2)nc2c(c1-c1ccc(C(=O)N[C@@H](C)c3ccncc3)cc1)C(=O)N1CCC[C@@H]21`, the growth inhibition was 68% (active).

As to `CCCCCn1c(Sc2ccc(C#N)c([N+](=O)[O-])c2)nnc1-c1ccc(OC)cc1`, the growth inhibition was 44% (inactive).

Take `c1cc(C2=N[C@H]3CCCC[C@@H]3N2)ccc1OCCCOc1ccc(C2=N[C@@H]3CCCC[C@H]3N2)cc1`: the growth inhibition was 64% (active).

Regarding `O=C(/C=C/c1ccc(Cl)cc1)NCCCCCN1CCN(C(=O)Nc2ccc(Cl)c(C(F)(F)F)c2)CC1`, the growth inhibition was 5% (inactive).

For `COC(=O)c1cccc(NC(=O)NC2CCN(c3ccnc(Nc4ccc(OC)cc4)n3)C2)c1` (stereo unspecified), the growth inhibition was 65% (active).

Consider `O=C(NC1CCN(Cc2cccc(C(F)(F)F)c2)CC1)c1ccc(-c2cccc(Cl)c2)s1`, for which the growth inhibition was 33% (inactive).

Regarding `CN(C)CCNCc1ccc(-c2cccc(-c3nc4ccccc4[nH]3)c2)cc1`, the growth inhibition is 63% (active).

Take `Cc1cc(NN=Cc2ccccn2)c2cc(F)ccc2n1`: the growth inhibition is 96% (active).

With `O=C(/C=C/c1ccc(Cl)c(Cl)c1)NCCCCCN1CC[C@H](NC(=O)Nc2ccc(Oc3ccccc3)cc2)C1`, the growth inhibition was 14% (inactive).

`CC1(C)CCC(C)(C)c2c1ccc(C1CCN(CCCCNC(=O)c3ccc(-c4ccc(Cl)cc4)cc3)CC1)c2O`: the growth inhibition was 72% (active).

`COc1ccc(CCNC(=O)c2cnc3c(c2)nc(-c2cnc(-c4ccccc4)[nH]2)n3CCc2cnc[nH]2)cc1`: the growth inhibition is 70% (active).

Turning to `COc1cc(C)nc2ccc(NC(=O)c3cc(C(F)(F)F)cc(C(F)(F)F)c3)cc12`, the growth inhibition is 99% (active).
